Tau fibril ThT = qHTS for Inhibitors of Tau Fibril Formation, Thioflavin T Binding; recombinant tau K18 P301L, heparin-induced fibrillization, ThT fluorescence; Potency, µM (highest dose often 57.4 µM), hits mostly inhibitors; AID 1460, 2008; Microtubule-associated protein tau (Homo sapiens), P10636; 270,000 tested, 2.1% active; note: nearly all actives have a fitted effect of over 55% in size
Target sequence (P10636 561-689 P618L limits assumed): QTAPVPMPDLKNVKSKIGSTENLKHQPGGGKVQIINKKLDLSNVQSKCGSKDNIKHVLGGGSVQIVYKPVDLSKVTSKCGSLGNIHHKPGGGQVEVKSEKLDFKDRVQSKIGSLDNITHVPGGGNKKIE
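Heparin-induced fibrillization of the P301L-mutant K18 repeat-domain fragment of human tau was followed by ThT binding in quantitative high-throughput format.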
CBFb RUNX1 block = qHTS Assay for Compounds Blocking the Interaction Between CBF-beta and RUNX1 for the Treatment of Acute Myeloid Leukemia | AlphaScreen CBFb-His/RUNX1-biotin binding, biochemical | 230,000 tested, under 10 active | Potency, µM (highest dose often 59.8 µM), actives largely listed as inhibitors | AID 1477, 2009
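Room-temperature protein-protein interaction test with 30 nM each of His-tagged CBF-beta and biotinylated RUNX1, 15 min with compound, then 90 min with nickel plus streptavidin beads. Signal read in AlphaScreen mode.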
Tau fluor counter = Counterscreen qHTS for Inhibitors of Tau Fibril Formation, Fluorescence Polarization; tau K18 P301L (four-repeat tau fragment) Alexa594 fluorescence, heparin fibrillization; Potency, µM (series often up to 57.7 µM); 280,000 tested, 0.93% active; AID 1463, 2008; note: nearly all actives have a fitted effect of over 55% in size
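Human K18 P301L tau (15 uM unlabeled plus 0.24 uM Alexa 594-labeled, final) in 100 mM sodium acetate pH 7 was mixed with compound and 20 uM heparin and incubated 6 hr at 37 C.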
JMJD2E inh = qHTS Assay for Inhibitors of Human Jumonji Domain Containing 2E (JMJD2E) | Lysine-specific demethylase 4E (Homo sapiens), B2RXH2 | JMJD2E catalytic domain, FDH-coupled NADH fluorescence (FDH is formaldehyde dehydrogenase) | Potency, µM (series often up to 57.1 µM), hits mostly inhibitors | 230,000 tested, 1.6% active; active = well fitted inhibition curve with a large enough effect, not every such curve was filed as active; inconclusive = small, poorly fitted or top-dose-only effect, or another doubt; inactive = no such curve, though single readings can be large or run the other way; note: nearly all actives have a fitted effect of over 50% in size
Target sequence (B2RXH2 1-337 limits assumed): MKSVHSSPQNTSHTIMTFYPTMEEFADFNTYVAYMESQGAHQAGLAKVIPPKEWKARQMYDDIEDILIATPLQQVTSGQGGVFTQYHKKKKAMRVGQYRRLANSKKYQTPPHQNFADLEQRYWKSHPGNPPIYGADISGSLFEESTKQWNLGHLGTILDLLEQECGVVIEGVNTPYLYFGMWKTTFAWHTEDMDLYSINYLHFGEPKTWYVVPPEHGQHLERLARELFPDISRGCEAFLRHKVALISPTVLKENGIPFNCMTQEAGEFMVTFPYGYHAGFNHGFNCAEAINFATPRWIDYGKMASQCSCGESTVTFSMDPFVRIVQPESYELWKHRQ
Tau fibril FP = qHTS for Inhibitors of Tau Fibril Formation, Fluorescence Polarization. Microtubule-associated protein tau (Homo sapiens), P10636. K18 P301L tau heparin fibrillization, Alexa594 FP, 6 h. Potency, µM (doses to about 57.7 µM), most hits filed as inhibitors. 280,000 tested, 0.39% active; note: nearly all actives have a fitted effect of over 55% in size
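Compound effects on tau fibrillization are measured by Alexa 594 fluorescence polarization (ex 555, em 632 nm). K18 P301L tau is used at 15 uM with 0.24 uM labeled tracer, and 20 uM heparin induces aggregation over 6 hr at 37 C.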
LMNA splice mod = qHTS Assay for Modulators of Lamin A Splicing; HeLa LMNA splicing GFP/RFP minigene ratio, 48 h; Potency, µM (doses to about 46.1 µM), hits mostly inhibitors; 200,000 tested, 0.01% active; active = well fitted inhibition curve with a large enough effect in the signal ratio, with a control signal flat, not every such curve was filed as active; inconclusive = small, poorly fitted or top-dose-only effect, or effect the other way, or a change in a side signal; the % refers to the signal ratio
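Read-out is the ratio of GFP to DsRed2 object intensity, acquired by 488 nm laser-scanning cytometry on HeLa lamin A-EGFP minigene reporter cells. Compound incubation 48 hrs at 37 °C in Opti-MEM with 2% FBS; DMSO 0.5% final.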
A number is an active result; – = inactive; ? = inconclusive; · = no result shown; [ ] = remark or other dose. Rows were chosen to be rich in hits. Some 3.2% of all compounds tested hit in one or more screens of this group. Unless noted, calls come from the whole dose curve; as a rule, active = well fitted curve in the direction sought with a large enough effect; inconclusive = small, poorly fitted or top-dose-only effect, or another doubt; inactive = no such curve, though single readings can be large; an effect the other way counts as inactive or inconclusive.

SMILES	Tau fibril ThT	CBFb RUNX1 block	Tau fluor counter	JMJD2E inh	Tau fibril FP	LMNA splice mod
CC[n+]1c(C)n(C)c2cc(S(=O)(=O)N(C)C)ccc21	–	–	–	10µM	–	–
Cc1sc(-c2ccncc2)nc1OC(=O)c1cc(Cl)cc(Cl)c1	28.2µM	–	–	–	–	–
COc1ccc(NC(=S)Nc2ccc3nsnc3c2)cc1	11µM	–	?	–	–	–
O=[N+]([O-])c1ccc(-n2nnnc2-c2ccccc2)c([N+](=O)[O-])c1	14µM	–	11µM[quencher]	–	?	?
C=CC(C1=CC(=O)C(OC)=CC1=O)c1ccc(OC)cc1 (stereo unspecified)	15.8µM	·	?	?	?	–
COc1ccc(-c2nc3c(c4c2C[C@H](c2ccccc2)OC4)CN(S(=O)(=O)c2ccc(Cl)c4nonc24)CC3)c(C)c1	–[11.5 µM]	–[13.1 µM]	–[11.6 µM]	–[11.4 µM]	–[11.6 µM]	?
CN1/C(=C\P(=O)(N(C)C)N(C)C)C(C)(C)c2ccccc21	31.6µM	–	?	–	?	?
CC(=O)NC(c1ccco1)c1ccc2cccnc2c1O (stereo unspecified)	–	–	–	25µM	–	?
COc1ccccc1-c1cnnc(N/N=C/c2ccc(-c3cccc(Br)c3)o2)n1	3.5µM	–	?	–	–	–
Fc1ccc2[nH]c3c(c2c1)CN(C(=S)NCc1ccccc1)CC3	?	?	16µM[quencher]	–	?	·
CC(C)c1ccc(NC(=O)CCS(=O)(=O)c2ccc(Br)s2)cc1	–	·	–	·	–	·
Cc1ccc(-n2c(=O)c3c4c(sc3n(CC(=O)C(C)(C)C)c2=O)CCCCC4)cc1C	–	·	–	·	–	·
Cc1cccc(NC(=O)Cn2c(=O)c3cccn3c3ccccc32)c1C	–	·	?	·	17.8µM	?
CC[C@H](C)[C@H](NC(=O)[C@H](Cc1ccc(O)cc1)NC(=O)[C@@H](NC(=O)[C@@H](N)CCCN=C(N)N)C(C)C)C(=O)N[C@@H](Cc1cnc[nH]1)C(=O)N1CCC[C@H]1C(=O)N[C@@H](Cc1ccccc1)C(=O)O	·	–	·	·	·	·
O=C(NCCNC(=O)c1cc(OCC(F)(F)F)ccc1OCC(F)(F)F)Nc1ccc(Cl)cc1	–	–	–	–	?	–
O=C(O)c1ccccc1C(=O)c1ccc(N2CCCC2)c([N+](=O)[O-])c1	–	–	–	?	–	·
CN1CCc2nc(SCC(=O)Nc3cccc(F)c3)c(C#N)c(-c3cccs3)c2C1	14.1µM	–	15.8µM[quencher]	?	–	–
CCOC(=O)c1c(N)n(-c2ccc(OCC)cc2)c2nc3ccccc3nc12	–	·	–	·	–	?
O=C(N/N=C/c1ccc([N+](=O)[O-])cc1)c1cc2ccccc2o1	?	–	–	–	–	·
CCC(=O)N1CCN(c2ccc(NC(=O)c3cc4ccccc4o3)cc2)CC1	2.8µM	?	?	–	–	–
CN1C2C=C3C(C#N)=C(N)C(C#N)(C#N)[C@H](c4c(F)cccc4F)[C@H]3C1CC2 (stereo partly specified)	14µM	–	–	?	?	–
Cc1cccc(-c2nc(C)c(CCNC(=O)C(=O)Nc3ccccc3C#N)s2)c1	–	·	–	·	–	?
